Data published in the supplement of paper PMC13380429.

Test system: Vero E6 infected with SARS-CoV-2
Experiment: inhibition of SARS-CoV-2 cytopathic effect; higher = more antiviral protection, active = above 15
Conditions: 48 h

Measured: inhibition of SARS-CoV-2 cytopathic effect

CCCC(=O)O [sodium-butyrate]
inactive: 1 nM -1.28% | 8.33 nM -0.1% | 100 nM 1.57% | 833.33 nM -0.53% | 10000 nM 0.24%

CC1(C)O[C@@H]2C[C@H]3[C@@H]4CCC5=CC(=O)C=C[C@]5(C)[C@H]4[C@@H](O)C[C@]3(C)[C@]2(C(=O)CO)O1 [desonide]
inactive: 1 nM 1.41% | 8.33 nM 2.82% | 100 nM 5.19% | 833.33 nM 5.19% | 10000 nM 1.37%

NC(=O)c1cnccn1 [pyrazinamide]
inactive: 1 nM -9.22% | 8.33 nM -8.44% | 100 nM -5.67% | 833.33 nM -9.11% | 10000 nM -9.96%

CCCCCOc1ccc(-c2ccc(-c3ccc(C(=O)N[C@H]4C[C@@H](O)[C@@H](O)NC(=O)[C@@H]5[C@@H](O)[C@@H](C)CN5C(=O)[C@H]([C@@H](C)O)NC(=O)[C@H]([C@H](O)[C@@H](O)c5ccc(O)cc5)NC(=O)[C@@H]5C[C@@H](O)CN5C(=O)[C@H]([C@@H](C)O)NC4=O)cc3)cc2)cc1 [anidulafungin]
inactive: 1 nM -3.73% | 8.33 nM 0.49% | 100 nM 1.56% | 833.33 nM 0.77% | 10000 nM -2.12%

CN(C)CCn1nnnc1SCC1=C(C(=O)O)N2C(=O)[C@@H](NC(=O)Cc3csc(N)n3)[C@H]2SC1 [cefotiam]
inactive: 1 nM 1.69% | 8.33 nM -0.06% | 100 nM -0.67% | 833.33 nM 1.14% | 10000 nM 0.56%

Cc1cc(C)c(NC(=O)C2CC3CCC2C3)c(C)c1 (stereo not given)
inactive: 1 nM -1.62% | 8.33 nM -1.21% | 100 nM -3.03% | 833.33 nM -0.39% | 10000 nM 2.61%

CC(C)=CC[C@@H](O)C1=CC(=O)c2c(O)ccc(O)c2C1=O [Shikonin]
inactive: 1 nM 0.59% | 8.33 nM 0.65% | 100 nM 0.38% | 833.33 nM 3.65% | 10000 nM 2.04%

CCN(CC)CC1CCCCN1CC(=O)N1c2ccccc2C(=O)Nc2cccnc21 (stereo not given) [otenzepad]
inactive: 1 nM 2.23% | 8.33 nM 3.08% | 100 nM -0.68% | 833.33 nM 5.55% | 10000 nM 0.04%

O=c1c2ccccc2[se]n1-c1ccccc1 [ebselen]
inactive: 1 nM 0.19% | 8.33 nM 3.3% | 100 nM 2.73% | 833.33 nM 3.17% | 10000 nM -3.01%

CCN(CC)CCOCCOC(=O)C1(c2ccccc2)CCCC1 [carbetapentane]
inactive: 1 nM -0.34% | 8.33 nM 0.73% | 100 nM 1.1% | 833.33 nM 1.39% | 10000 nM 0.95%

C=CC(=O)Nc1cc(Nc2nccc(-c3cn(C)c4ccccc34)n2)c(OC)cc1N(C)CCN(C)C [osimertinib]
inactive: 1 nM 1.08% | 8.33 nM 0.08% | 100 nM -5.65% | 833.33 nM -10.8% | 10000 nM -16.5%

O=C(/C=C/c1c(C(=O)O)[nH]c2cc(Cl)cc(Cl)c12)Nc1ccccc1 [gavestinel]
inactive: 1 nM -3.94% | 8.33 nM -3.2% | 100 nM -2.69% | 833.33 nM -2.17% | 10000 nM -3.95%

OC[C@@H](O)[C@H]1O[C@@H]2O[C@H](C(Cl)(Cl)Cl)O[C@@H]2[C@H]1O [chloralose]
inactive: 1 nM 1.75% | 8.33 nM 3.01% | 100 nM 2.94% | 833.33 nM -0.88% | 10000 nM -0.85%

CCn1c2ccccc2c2cc(CNC)ccc21
inactive: 1 nM 4.22% | 8.33 nM 4.54% | 100 nM -0.29% | 833.33 nM -0.75% | 10000 nM -3.22%

CNC(=O)[C@@H](c1ccccc1)N1CCc2cc(OC)c(OC)cc2[C@@H]1CCc1ccc(C(F)(F)F)cc1 [almorexant]
inactive: 1 nM 2.74% | 8.33 nM 2.39% | 100 nM 2.44% | 833.33 nM 1.95% | 10000 nM 1.06%

CC(C)[C@@]1(NC(=O)[C@@H]2C[C@@H]3c4cccc5[nH]cc(c45)C[C@H]3N(C)C2)O[C@@]2(O)[C@@H]3CCCN3C(=O)[C@H](Cc3ccccc3)N2C1=O [dihydroergocristine]
inactive: 1 nM 3.37% | 8.33 nM -0.59% | 100 nM 0.24% | 833.33 nM -1.73% | 10000 nM -1.9%

COc1ccc(/C=C\c2cc(OC)c(OC)c(OC)c2)cc1O [combretastatin-A-4]
inactive: 1 nM 1.94% | 8.33 nM 1.57% | 100 nM -1.22% | 833.33 nM -2.08% | 10000 nM -0.45%
